The values that follow come from PubChem BioAssay (Tox21).

Experiment [1] in a line: qHTS assay for small molecule agonists of the p53 signaling pathway (AID 651631; calls by dose curve; also: nearly all actives have a fitted effect of over 15% in size). In short, it runs like this:
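Quantitative high-throughput format: 4,000 p53RE-bla HCT-116 cells/well, 5 h pre-incubation, 16 h compound exposure at 37 °C, 2 h room-temperature substrate step, fluorescence intensity measured.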
Background: Quantitative high-throughput screening tests each substance at several concentrations.

The nature of experiment [2]: qHTS assay for small molecules that induce genotoxicity in human embryonic kidney cells expressing luciferase-tagged ATAD5 (AID 651632). Also: nearly all actives have a fitted effect of over 15% in size. The essentials:
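HEK293T cells carrying luciferase-tagged ATAD5 were given compound or DMSO vehicle and incubated 16 hr at 37C, 5% CO2. Luciferase activity was read after 30 min at room temperature with Amplite; a rise signals genotoxic stress.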

Experiment [3] is described as follows: qHTS assay for small molecule agonists of the p53 signaling pathway - cell viability (AID 651633; calls by dose curve;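 also: p53RE-bla HCT reporter cells with a stable beta-lactamase p53 reporter; series mostly up to about 83 µM; nearly all actives have a fitted effect of over 30% in size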). The essentials:
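Viability counter-read: CellTiter-Glo luminescence (30 min, room temperature) in the same p53RE-bla plates. These plates had been exposed to compounds for 16 h at 37 C.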

Experiment [4] is described as follows: qHTS assay for small molecules that induce genotoxicity in human embryonic kidney cells expressing luciferase-tagged ATAD5 - cell viability (AID 651634; calls by dose curve; also: nearly all actives have a fitted effect of over 25% in size). The essentials: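 HEK293T cells carrying luciferase-tagged ATAD5, 2,000 cells/well, exposed to compound for 15.5 hr at 37C. Viability read as live-cell protease activity by CellTiter-Fluor fluorescence after 30 min at 37C.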

Experiment [5] is described as follows: qHTS assay for small molecule disruptors of the mitochondrial membrane potential - cell viability (AID 720634; calls by dose curve;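 also: human HepG2 liver cancer cells; series mostly up to about 83 µM; nearly all actives have a fitted effect of over 20% in size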). In short, it runs like this: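 HepG2 cells, 2,000 per well, attached overnight, then treated 1 hr at 37 C, 5% CO2. Viability read as ATP by CellTiter-Glo luminescence after 30 min at room temperature. Read in the same wells as the m-MPI membrane-potential dye assay.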

Experiment [6] is described as follows: qHTS assay to test for compound auto fluorescence at 590 nm (red) in HepG2 cells (AID 720674). In short, it runs like this:
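Red autofluorescence (Ex/Em 540/590 nm, Rose Bengal sodium equivalents) was measured in HepG2 cells, 2,000 per well in MEM plus 10% FBS, plated overnight at 37 C. Readings were taken 1 hr after adding 23 nL compound or DMSO, at 37 C and 5% CO2.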

The nature of experiment [7]: qHTS assay to test for compound auto fluorescence at 535 nm (green) in HepG2 cells (AID 720675).
Experiment [8] can be described thus: qHTS assay to test for compound auto fluorescence at 460 nm (blue) in HEK293 cells (AID 720678). In short, it runs like this: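 Measured: blue fluorescence (Ex 405/Em 460 nm) of compound-treated HEK293 cells, incubated overnight at 37C with 5% CO2 and scaled to triamterene equivalents.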
Experiment [9] can be described thus: qHTS assay to test for compound auto fluorescence at 590 nm (red) in HEK293 cells (AID 720679). In short, it runs like this:
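Using HEK293 cells at 2,000 per well, the screen added 23 nL of each compound after cell attachment and incubated overnight (37C, 5% CO2). The plate reader then captured red-label fluorescence, Ex/Em 540/590nm.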

The nature of experiment [10]: qHTS assay for small molecule disruptors of the mitochondrial membrane potential (AID 720635). Also: potency is read from the fitted curve at half-maximal effect. In short, it runs like this: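 Mitochondrial membrane potential tracked with Mito-MPS dye, red aggregates (ex 540/em 590 nm) against green monomers (ex 490/em 535 nm). Compound treatment 1 hr at 37C, dye 30 min in HepG2.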

Results filed as inconclusive are left out. The source made the active and inactive calls. Unless noted, calls follow the shape of the dose curve; as a rule, active = well fitted curve in the direction sought with a large enough effect in the repeat runs; inconclusive = weak or mixed curves; inactive = no such curve, though single readings can be large; an effect the other way counts as inactive or inconclusive.

On to `OCC(O)CS` (stereo unspecified), for which the Potency entry in [1], in [2], in experiment [3], in [4], in [5] and in [8] was “inactive” throughout. The compound was classed as inactive in experiment [6], in [7] and in experiment [9].
In the case of `C=C(CC(=O)O)C(=O)O`, the Potency result in [2], in experiment [3], in experiment [4], in [5], in [10] and in experiment [8] was “inactive” in each case. Further, the compound was classed as inactive in experiment [6], in experiment [7] and in experiment [9].
As to `CC(C)(C)NC[C@H](O)COc1nsnc1N1CCOCC1`, the Potency result in experiment [2], in [3], in [4], in experiment [5], in [10] and in experiment [8] was “inactive” in each case. Moreover, the call in [6], in [7] and in experiment [9] was inactive.
Take `O=C(O)C1=NN(c2ccc(S(=O)(=O)O)cc2)C(=O)C1`: the Potency result in experiment [2], in experiment [3], in experiment [4], in [5], in experiment [10] and in [8] was “inactive” in each case. Moreover, the result in experiment [6], in experiment [7] and in experiment [9] was inactive.
Turning to `CCCCCCCCO`, the Potency result in [1], in [2], in experiment [3], in experiment [4], in experiment [5] and in experiment [10] was “inactive” each time. Moreover, in experiment [8], the Potency entry is “inactive”. The outcome in experiment [6], in [7] and in [9] was inactive.
As to `CC(COCC(C)OC(=O)c1ccccc1)OC(=O)c1ccccc1` (stereo unspecified), the Potency result in [2], in experiment [3], in experiment [4], in experiment [5], in experiment [10] and in [8] was “inactive” in each case. Further, the result in experiment [6], in experiment [7] and in experiment [9] was inactive.
As to `CCCCCCCC(=O)O`, the Potency entry in [2], in experiment [3], in [4], in [5], in experiment [10] and in experiment [8] was “inactive” in each case. The compound was classed as inactive in experiment [6], in experiment [7] and in [9].
Take `OCCOCCOCCOCCOCCO`: the Potency entry in experiment [1], in experiment [3], in [4], in [5], in experiment [10] and in experiment [8] was “inactive” each time. The call in experiment [6], in experiment [7] and in experiment [9] was inactive.
As to `C[n+]1ccn(CCO)c1`, the Potency entry in [2], in experiment [3], in experiment [4], in [5], in experiment [10] and in experiment [8] was “inactive” each time. Further, the outcome in [6], in experiment [7] and in [9] was inactive.
Regarding `COC(=O)OC`, the Potency result in [2], in [3], in experiment [4], in experiment [5], in experiment [10] and in experiment [8] was “inactive” each time. Moreover, the compound was classed as inactive in experiment [6], in experiment [7] and in [9].
For the compound `CC(C=O)Cc1ccc(C(C)(C)C)cc1` (stereo unspecified), the Potency result in [2], in [3], in experiment [4], in experiment [5] and in [8] was “inactive” in each case. The Potency in experiment [10] was 61.1 µM (active). In addition, the compound was called inactive in [6], in [7] and in experiment [9].
As to `CCOC(=O)CC(=O)OCC`, the Potency result in [2], in [3], in [4], in experiment [5], in experiment [10] and in [8] was “inactive” each time. Besides, the compound was called inactive in [6], in experiment [7] and in experiment [9].
Consider `CCCCCNCCCCC`, for which the Potency entry in experiment [2], in [3], in experiment [4], in experiment [5], in experiment [10] and in [8] was “inactive” each time. Besides, the call in experiment [6], in experiment [7] and in experiment [9] was inactive.
Take `NCCNCCNCCN`: the Potency result in experiment [1], in experiment [3], in experiment [4], in [5], in experiment [10] and in experiment [8] was “inactive” throughout. Besides, the result in experiment [6], in experiment [7] and in experiment [9] was inactive.
For the compound `CC(=O)Nc1ccc(CC(=O)O)cc1`, the Potency result in experiment [2], in [3], in experiment [4], in [5], in experiment [10] and in experiment [8] was “inactive” each time. Also, the outcome in experiment [6], in experiment [7] and in [9] was inactive.
`CC(=O)CC(=O)N(C)C`: the Potency result in [2], in [3], in experiment [4], in experiment [5], in experiment [10] and in [8] was “inactive” throughout. Further, the compound was classed as inactive in [6], in experiment [7] and in [9].
Regarding `CC1=CC(=O)CC(C)(C)C1`, the Potency entry in [1], in [3], in experiment [4], in experiment [5], in experiment [10] and in experiment [8] was “inactive” in each case. The compound was called inactive in [6], in experiment [7] and in experiment [9].
In the case of `COc1c2ccoc2cc2oc(=O)ccc12`, the Potency entry in experiment [1], in experiment [2], in experiment [3], in experiment [4], in [5] and in experiment [10] was “inactive” throughout. The Potency result in experiment [8] is “inactive”. In addition, the outcome in experiment [6], in experiment [7] and in experiment [9] was inactive.
For the compound `COC(=O)/C=C\C(=O)OC`, the Potency result in experiment [1], in [2], in [3], in [4], in experiment [5] and in experiment [8] was “inactive” each time. Moreover, the compound was classed as inactive in [6], in [7] and in experiment [9].
`O=[N+]([O-])c1cc(C(F)(F)F)ccc1Cl`: the Potency entry in experiment [2], in experiment [3], in [4], in experiment [5], in [10] and in experiment [8] was “inactive” throughout. The outcome in experiment [6], in [7] and in [9] was inactive.
Take `CO[Si](CCCNCCN)(OC)OC`: the Potency entry in experiment [2], in experiment [3], in experiment [4], in experiment [5], in [10] and in experiment [8] was “inactive” in each case. Besides, the compound was called inactive in experiment [6], in experiment [7] and in [9].
Consider `C1CCCNCC1`, for which the Potency entry in experiment [2], in [3], in experiment [4], in experiment [5], in experiment [10] and in [8] was “inactive” in each case. The compound was classed as inactive in experiment [6], in experiment [7] and in experiment [9].
Regarding `OCC(CO)(CO)CO`, the Potency result in experiment [2], in experiment [3], in [4], in [5], in experiment [10] and in experiment [8] was “inactive” in each case. Moreover, the compound was classed as inactive in experiment [6], in experiment [7] and in experiment [9].
As for `Cc1ccc(Cl)cc1`, the Potency result in experiment [2], in experiment [3], in [4], in experiment [5], in experiment [10] and in experiment [8] was “inactive” throughout. Besides, the result in experiment [6], in [7] and in experiment [9] was inactive.
Turning to `CC(=O)OC/C=C(\C)CCC=C(C)C`, the Potency result in experiment [1], in experiment [2], in experiment [3], in [4], in experiment [5] and in [8] was “inactive” each time. The compound was called inactive in experiment [6], in experiment [7] and in experiment [9].
`COC(=O)CCCCC(=O)OC`: the Potency result in [2], in experiment [3], in [4], in experiment [5], in [10] and in experiment [8] was “inactive” throughout. The compound was called inactive in experiment [6], in experiment [7] and in [9].
